# Rows were chosen to be rich in hits. Some 21% of all compounds tested hit in one or more screens of this group.
# Pf growth 48h = P. falciparum growth inhibition at 48 hours (one generation) | P. falciparum luciferase growth in erythrocytes, 48 h | Potency, µM (highest dose often 28.7 µM), for the others: at the highest dose activity change, negative = inhibition, most hits filed as inhibitors | 310,000 tested, 5.9% active; active = well fitted inhibition curve with a large enough effect; inconclusive = small, poorly fitted or top-dose-only effect, or another doubt; inactive = no such curve, though single readings can be large or run the other way; also: potency is read from the fitted curve at half-maximal effect; % is scaled to controls: 0 for no effect and ±100 for the full control effect
#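 Luminescence readout; reporter = integrated firefly luciferase in P. falciparum. RBC culture at 2% hematocrit, 0.1% parasitemia final, 37 C/5% CO2; decreased signal taken as growth inhibition.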
# NS1 function inh = inhibitors of influenza NS1 protein function. AID 2326. Potency, µM (highest dose often 46.1 µM), inactives show top-dose activity, positive = more growth. 270,000 tested, 0.4% active; also: potency is read from the fitted curve at half-maximal effect; actives are rising curves; nearly all actives have a fitted effect of over 50% in size
#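 Recovery from NS1-induced slow growth read by OD600 in budding yeast switched to galactose assay medium (pH 6.0, -URA) at 1:100 dilution. Compound 23 nl per well; the matching strain lacking NS1 serves as control.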
# SARS PLP yeast = SARS-CoV PLP inhibition in yeast; Potency, µM (doses to about 32.9 µM), without a hit: at the highest dose activity, positive = growth rescue, most hits filed as activators; 330,000 tested, 0.19% active; AID 485353; S. cerevisiae expressing SARS-CoV PLpro, growth rescue; also: potency is read from the fitted curve at half-maximal effect; 0% is about no effect; nearly all actives have a fitted effect of over 55% in size
# Shiga toxin inh = Shiga toxin inhibition. Vero cells, Shiga toxin protein synthesis inhibition reporter. inhibition, % at 38.7 µM. 290,000 tested, 9.2% active; in the data active = inhibition mostly above about 28%, no sharp cut-off; inactive = mostly below about 43%; also: 0% is about no effect
# CHX counter = counter-screen hit for Shiga toxin inhibitors, cycloheximide | 300,000 tested, 12% active | cell reporter, cycloheximide protein synthesis inhibition counterscreen | AID 2314 | max response, %; in the data active = max response mostly above about 13%, no sharp cut-off; inactive = mostly below about 14%; also: read at 38.3 µM for the half of the compounds with a filed dose; 0% is about no effect
# Pf growth 96h = inhibits malaria parasite growth, 96 h. 320,000 tested, 6.9% active. Potency, µM (titrated, usually from 28.7 µM), inactives show at the top dose activity change, negative = inhibition, actives largely listed as inhibitors. P. falciparum luciferase reporter growth, 96 h; active = well fitted inhibition curve with a large enough effect; inconclusive = small, poorly fitted or top-dose-only effect, or another doubt; inactive = no such curve, though single readings can be large or run the other way; also: potency is read from the fitted curve at half-maximal effect; % is scaled to controls: 0 for no effect and ±100 for the full control effect
#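 Cell-based qHTS: luciferase-tagged P. falciparum in erythrocytes (2% hematocrit, 0.05% parasitemia final) incubated with compounds for 96 hours, 37 C, 5% CO2; luciferase detection reagent then added and luminescence measured.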
# Starred values were filed as active, the others as inactive; ? = inconclusive; . = no result given; [ ] = dose if it differs, or a comment. Unless noted, calls follow the shape of the full dose curve.
SMILES,Pf growth 48h,NS1 function inh,SARS PLP yeast,Shiga toxin inh,CHX counter,Pf growth 96h
Cc1ccc(OC(=O)CCc2c(C)nc3ncnn3c2C)cc1,22%,0%,-1%,-8,-1,-25%
CC1CN(C(=S)SCC(=O)c2ccc([N+](=O)[O-])cc2)CC(C)O1 (stereo not given),?,1%,-4%,14,-3,48%
O=C(Nc1ccc(Br)cc1Br)c1cccc2c1C(=O)N(C1CCCCC1)C2,?,8%,0%,16,-4,?
COc1cc(NC(=O)COc2cccc3c2OC(C)(C)C3)cc(OC)c1OC,?,.,5%,.,.,?
CCN(CC)c1ccc(NC(=O)CN2CCN(S(=O)(=O)c3cc(Cl)ccc3OC)CC2)cc1,10µM*,-12%,3%,6,6,.
O=C(Nc1ccc(Cl)cc1)OCc1ccccn1,195%,-11%,-15%,78*,29*,208%
NC(=NC(=O)c1ccccc1)N1N=CCC1c1ccccc1 (stereo not given),-28%,4%,0%,-2,-4,45%
CC(=O)c1c(C)[nH]c(C(=O)Nc2cccc(S(=O)(=O)N3CCCCC3)c2)c1C,9.3µM*,.,-1%,.,.,9.3µM*
CCCCCCCOC(=O)C1=C(C)Nc2ncnn2C1c1cccs1 (stereo not given),10µM*,5%,0%,-17,-2,39%
COc1ccc(-c2c(-c3cc(OC)cc(OC)c3)n(C)c3ccc(-c4ccc5c(c4)OCCO5)cc23)cc1,.,.,6%,.,.,.
CC1CCCCC1NC(=S)NC(=O)c1sc2ccccc2c1Cl (stereo not given),?,0%,-1%,-7,12*,?
Cc1nc(Nc2ccccc2C(F)(F)F)sc1C(=O)N(C)C,36%,.,-2%,45*,26*,59%
COc1ccc(Nc2nc(Nc3ccc(OC)cc3)nc(-n3[nH]c(=O)c(C)c3C)n2)cc1,2.6µM*,23%,2%,-3,8,.
CCS(=O)(=O)N1Cc2ccccc2CC1C(=O)N(C)CC(=O)Nc1ccc(F)c(F)c1F (stereo not given),10%,.,-4%,.,.,5%
CC(=O)[C@H]1[C@@H]2C(=O)N(c3cccc(Cl)c3)C(=O)[C@@H]2[C@H]2c3ccccc3C=CN21,?,11%,-9%,13,11,3%
Cc1cccc(N2CCN(C(=O)c3ccc4c(c3)NC(=O)C(CSCc3cccc(F)c3)N4)CC2)c1C (stereo not given),?,28%,-5%,-9,-4,?
COCCCn1c(SCC(=O)NC2CCS(=O)(=O)C2)nnc1-c1ccc(Cl)cc1 (stereo not given),13%,.,-19%,.,.,23%
O=S(=O)(NCCSc1nnnn1-c1ccccc1)c1cccs1,42%,-9%,6%,43*,33*,-1%
COc1ccc(C(=O)c2c(C)n(CCN3CCOCC3)c3ccccc23)cc1,-15%,.,.,.,.,12µM*
COc1cc(C(=O)NCC(=O)N/N=C/c2ccc(OC(=O)c3ccco3)cc2)cc(OC)c1OC,-3%,.,1%,-7,-4,?
Cc1ccc(C(=O)Nc2ccccn2)cc1S(=O)(=O)N1CCOCC1,22%,.,0%,.,.,0%
O=C(O)CC/C(=N/NC(=O)CNC(=O)c1ccc2c(c1)OCCO2)c1ccccc1,18%,10%,-3%,-6,-7,2%
NC(=O)CSc1nnc(NC(=O)c2ccc(S(=O)(=O)N3CCCCC3)cc2)s1,?,.,0%,.,.,4%
CCN=c1scc(C)n1/N=C/c1cc(Br)c(O)c(OC)c1,?,.,-1%,37,14*,5.9µM*
Cc1ccc(NC(=O)COC(=O)CCC2CCCC2)c(Br)c1,1%,.,5%,.,.,-19%
SMILES,Pf growth 48h,NS1 function inh,SARS PLP yeast,Shiga toxin inh,CHX counter,Pf growth 96h
COc1ccc(C(=O)NCc2cccnc2)cc1S(=O)(=O)N1CCCc2ccccc21,?,-1%,-1%,30,19*,?
Cc1cccc(-n2ncc3c(N(C)Cc4ccccc4)ncnc32)c1,72%,-36%,-6%,97*,57*,99%
CCOc1cc(/C=N/Nc2ccc(C(=O)O)cc2)ccc1OC(=O)c1ccccc1C,80%,6%,1%,42,42*,69%
COc1cc(OC)cc(-c2c(-c3cccs3)c3cc(-c4ccc5cc[nH]c5c4)ccc3n2C)c1,10µM*,.,-1%,.,.,?
CCN1C(=O)[C@@H]2[C@@H](c3ccc(-c4ccc(C(C)=O)cc4)cc3)N3CCCC[C@@]3(C(=O)OC)[C@@H]2C1=O,10µM*,.,-1%,.,.,12µM*
C[C@@]12C(=O)Nc3ccc(Cl)cc3C(=O)N1[C@H]1c3ccccc3OC[C@@H]1[C@@H]2c1ccccc1,13µM*,.,-1%,.,.,10µM*
O=C(NC(Cc1ccccc1)C(=O)O)/C(=C\c1ccco1)NC(=O)c1ccccc1 (stereo not given),40%,10%,0%,-10,-1,2.6µM*
C#CCOC(=O)Nc1ccc(OCC(F)(F)F)nc1,35%,-7%,0%,46*,21*,39%
CC(C)C(=O)Nc1cccc(C(=O)Nc2nncs2)c1,5%,7%,5%,21,1,15%
CCN(CC)S(=O)(=O)c1ccc(OC)c(NC(=O)Cn2cnc3c2c(=O)n(C)c(=O)n3C)c1,0%,0%,1%,-30,-2,1%
O=S(=O)(c1ccc2c(c1)OCCO2)N1CCN(c2nc(-c3cccnc3)nc3ccccc23)CC1,?,4%,0%,-19,-4,?
O=C(Nc1ccc(Cl)cn1)C1CC1,7%,.,3%,11,8,0%
Cc1ccc(N(CC(=O)N2CCOCC2)S(=O)(=O)c2ccccc2)cc1,33%,0%,-5%,13,-1,.
CC1CCCN(C(=O)CN2CCC(c3nc4ccc(Cl)cc4[nH]3)CC2)C1 (stereo not given),?,-7%,1%,-4,-6,?
COC(=O)c1ccc(C2/C(=C(/O)c3ccc4c(c3)CC(C)O4)C(=O)C(=O)N2Cc2ccncc2)cc1 (stereo not given),-16%,2%,-4%,16,-6,?
COc1ccc(CCN2C(=O)c3cccc4c(C(=O)N5CCCCC5)ccc(c34)C2=O)cc1OC,?,11%,-13%,-9,-2,8.3µM*
CCCCc1nc2cc(C(=O)N3CCCCC3COC)ccc2o1 (stereo not given),46%,-12%,3%,87*,35*,?
COc1ccccc1/C=N/NC(=O)CNC(=O)c1ccccc1,0%,-3%,0%,27,1,13%
Cc1ccc(S(=O)(=O)N(CC(=O)N2CCOCC2)c2ccc(C(C)C)cc2)cc1,-18%,-18%,-3%,-17,16,10µM*
Cc1ccc(OCC(=O)NN=C2C3CC4CC(C3)CC2C4)cc1,?,.,-1%,.,.,?
Cc1ccc2nc3c(nc2c1)-c1ccccc1C3=O,.,-57%,-14%,32*,20*,.
CN(C)C(=O)COc1ncnc2sc(-c3ccccc3)cc12,69%,-3%,-4%,72*,28*,78%
COc1cccc(NC(=S)N2CCCC2c2ccc(OC)c(OC)c2)c1 (stereo not given),?,.,3%,52*,33*,-14%
C=C(C)C1Cc2c(C)nn(-c3nc(C)cc(C)n3)c2C1 (stereo not given),?,-102%,-5%,13,-3,13µM*
CCOc1ccc(OCC(O)CNC2CCN(Cc3ccccc3)CC2)cc1 (stereo not given),2.6µM*,-2%,3%,-32,-1,2.3µM*

# Compound activity as filed in PubChem.
